Data taken from PubChem BioAssay (Tox21).
Records with an inconclusive call do not appear. Entries that show only a call come without a potency. Calls of active or inactive are those of the source. Calls follow the shape of the dose curve; as a rule, active = well fitted inhibition curve with a large enough effect in the signal ratio in the repeat runs (not every such curve was filed as active); inconclusive = weak or mixed curves, or effect the other way; inactive = flat fitted curve, though single readings scatter; the % refers to the signal ratio.

experiment: cAMP Responsive Elements (CRE) small molecule antagonists, cell-based qHTS assay (AID 1963591); details: CRE-bla HEK293T, beta-lactamase FRET ratio; series mostly up to 92.4 µM
Excerpt: U.S. Tox21 Program National Center for Advancing Translational Sciences [NCATS] Division of Preclinical Innovation [DPI] U.S. Environmental Protection Agency [EPA] National Institutes of Environmental Health Sciences [NIEHS] National Toxicology Program [NTP] U.S. Food and Drug Administration [FDA] Tox21 Assay Overview: CREB (cyclic-AMP Responsive Element Binding Protein) is a cellular transcription factor. It binds to certain DNA sequences called cAMP Responsive Elements (CRE) and regulates the transcription of the genes. […] This cell line can be used to find agonists/antagonists of the cyclic AMP signaling pathway. The activation of the report gene under culture conditions can be detected by fluorescence intensity. This cell line has been used to screen the Tox21 10K compound library to […].
Tox21 Assay Protocol Summary: CRE-bla Hek 293T cells were suspended in assay medium (DMEM containing 10% dialyzed FBS, 0.1 mM NEAA, 1 mM sodium pyruvate and 25 mM HEPES) and dispensed at 2,000 cells/4 uL /well into 1536-well black wall/clear bottom plates using a Multidrop Combi (ThermoFisher Scientific, Waltham, MA) dispenser. After the assay plates were incubated at 37 C/5% CO2 for 18 hrs, 23 nL of compounds dissolved in DMSO, positive controls or DMSO only was transferred to the assay plate by a pintool workstation (Kalypsys, San Diego, CA), followed by addition of 1 […] uL of 1.25uM NKH477 (0.25 uM as final concentration) in assay medium using a Flying Reagent Dispenser (Aurora Discovery, San Diego, CA). The plates were incubated at 37 C and 5% CO2 for 3 hrs. Then 1 uL of LiveBLAzer B/G FRET substrate (Invitrogen, Carlsbad, CA) was added to each well using Bioraptr Flying Reagent Dispenser (FRD, Aurora Discovery, San Diego, CA). The plates were incubated at room temperature for 2 h.

| SMILES | Potency |
| --- | --- |
| Cc1ccc([N+](=O)[O-])c(C)c1 | inactive |
| COCCOCCOCCO | inactive |
| CCCCCC1C(=O)CCC1CC(=O)OC (stereo not given) | inactive |
| CC(=O)C1=C(C)[C@@H]2C[C@@]3(C1)[C@H](C)CC[C@H]3C2(C)C | inactive |
| CC(C)(CO)CO | inactive |
| CCCCC(CC)COC(=O)c1ccc(N(C)C)cc1 (stereo not given) | inactive |
| CCCC(C)=O | inactive |
| CC(C)(C)[C@@H](O)[C@@H](Cc1ccc(Cl)cc1)n1cncn1 | inactive |
| CCCCCNCCCCC | inactive |
| CCc1cccc2c3c([nH]c12)C(CC)(CC(=O)O)OCC3 (stereo not given) | inactive |
| CC(=O)Nc1ccc2c(c1)Cc1cc(NC(C)=O)ccc1-2 | inactive |
| NC(=O)N1c2ccccc2C=Cc2ccccc21 | inactive |
| O=C(O)c1ccccc1 | inactive |
| O=[N+]([O-])C(CO)(CO)CO | inactive |
| Cc1ccc(C)c(O)c1 | inactive |
| CCC(C)C=O (stereo not given) | inactive |
| C/C=C/C(=O)N(CC)c1ccccc1C | inactive |
| N[C@@H](Cc1cc(I)c(Oc2ccc(O)c(I)c2)c(I)c1)C(=O)O | inactive |
| CN(C)c1nc(N(C)C)nc(N(C)C)n1 | inactive |
| C[C@]12CC[C@@H]3c4ccc(O)cc4CC[C@H]3[C@@H]1C[C@@H](O)[C@@H]2O | inactive |

| SMILES | Potency |
| --- | --- |
| CC1(C)S[C@@H]2[C@H](NC(=O)COc3ccccc3)C(=O)N2[C@H]1C(=O)O | inactive |
| Nc1nc2ncc(CNc3ccc(C(=O)N[C@@H](CCC(=O)O)C(=O)O)cc3)nc2c(=O)[nH]1 | inactive |
| NC(=O)c1ncn([C@@H]2O[C@H](CO)[C@@H](O)[C@H]2O)n1 | inactive |
| NC(=O)/N=N/C(N)=O | inactive |
| CCO[Si](CCCNC(N)=O)(OCC)OCC | inactive |
| CCCCCCCC(=O)O | inactive |
| Cc1ccnc2c1NC(=O)c1cccnc1N2C1CC1 | inactive |
| COc1ccc(O)cc1 | inactive |
| Cc1cnc(NC(=O)C2=C(O)c3ccccc3S(=O)(=O)N2C)s1 | inactive |
| CC1=CC[C@H]2C[C@@H]1C2(C)C | inactive |
| Cc1c(N(C)CS(=O)(=O)O)c(=O)n(-c2ccccc2)n1C | inactive |
| CN(C)Cc1cc(CN(C)C)c(O)c(CN(C)C)c1 | inactive |
| Cc1c(N(C)C)c(=O)n(-c2ccccc2)n1C | inactive |
| O=C1OC2(c3ccccc31)c1cc(I)c(O)c(I)c1Oc1c2cc(I)c(O)c1I | inactive |
| O=C(O)/C=C\C(=O)O | inactive |
| O=C(OCc1ccccc1)c1ccccc1 | inactive |
| COc1ccc(CN(CCN(C)C)c2ccccn2)cc1 | inactive |
| COc1ccc(C(=O)c2ccccc2)c(O)c1 | inactive |
| Nc1ccn([C@H]2CC[C@@H](CO)O2)c(=O)n1 | inactive |
| Cc1cccc([N+](=O)[O-])c1C | inactive |
